Screens as filed in PubChem BioAssay.
GSH fluor: compound fluoresces at 488/530 nm on GSH beads. GSH beads flow cytometry, compound fluorescence 488/530 nm; stronger effect = higher value. fluorescence (KMESF) at 10 µM. hit rate 0.25% among 190,000. AID 1776; in the data active = fluorescence above about 89;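 note: glutathione beads carrying GST-tagged Bcl family fusion proteins plus one bare bead set; values are compound well signal with DMSO vehicle wells as background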
Avidin bead fluor: compound fluoresces at 488/530 nm on avidin beads. compound fluorescence 488/530 nm, flow cytometry; stronger effect = higher value. fluorescence (KMESF) at 10 µM. hit rate 0.38% among 220,000; in the data active = fluorescence above about 47
RGS4-Gao reg: human RGS4-Galphao interaction regulation; P09471; Multiplexed bead flow cytometry, RGS4-Galphao binding; actives lie on both sides; hit rate 0.33% among 220,000; binding response (% of control), % at 10 µM; in the data active = binding response below about 49% or above about 150%; inactive = in between;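 note: fluorescent Galphao activated with aluminum fluoride binding bead-coupled RGS4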
Target sequence (P09471 whole entry, looked up): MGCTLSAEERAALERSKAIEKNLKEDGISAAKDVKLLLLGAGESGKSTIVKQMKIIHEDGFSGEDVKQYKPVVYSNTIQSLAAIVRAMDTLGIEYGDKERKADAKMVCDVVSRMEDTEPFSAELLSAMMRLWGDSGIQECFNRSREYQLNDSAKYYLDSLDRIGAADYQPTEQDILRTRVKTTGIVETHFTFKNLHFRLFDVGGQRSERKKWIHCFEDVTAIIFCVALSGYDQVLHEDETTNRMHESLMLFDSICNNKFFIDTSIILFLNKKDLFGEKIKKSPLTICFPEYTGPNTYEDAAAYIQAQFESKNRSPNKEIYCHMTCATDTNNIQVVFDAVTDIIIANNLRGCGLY
RGS8-Gao reg: modulates binding of RGS8 to human Galphao; multiplexed bead flow cytometry; actives lie on both sides; P09471; response (percent of control binding), % at 10 µM; hit rate 0.34% among 220,000; in the data active = response below about 60% or above about 140%; inactive = in between;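 note: Galphao activated as the GDP aluminium fluoride complex binding bead-coupled RGS8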
RGS16-Gao HTS: modulates binding between human RGS16 and Galphao; bead-based flow cytometry RGS16-Galphao binding, fluorescence; actives lie on both sides; AID 1441; binding response (% of control), % at 10 µM; O15492+P09471; hit rate 0.38% among 220,000;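 note: Galphao activated by GDP with aluminum fluoride before binding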
Target sequence (O15492 whole entry, looked up): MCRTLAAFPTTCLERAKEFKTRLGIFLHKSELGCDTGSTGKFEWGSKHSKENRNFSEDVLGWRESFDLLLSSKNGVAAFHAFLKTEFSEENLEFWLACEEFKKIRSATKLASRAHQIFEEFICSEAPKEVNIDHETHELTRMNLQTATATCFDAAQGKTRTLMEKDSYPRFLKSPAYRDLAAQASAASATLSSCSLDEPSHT
Target sequence (P09471 whole entry, looked up): as the sequence (P09471 whole entry, looked up) above
RGS7-Gao: human RGS7-Galphao interaction regulation. P09471. Multiplexed bead flow cytometry, RGS7-Galphao binding; actives lie on both sides. binding response (% of control), % at 10 µM. hit rate 0.35% among 220,000; in the data active = binding response below about 49% or above about 150%; inconclusive = no clear call, values can overlap the other calls; inactive = in between;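 note: fluorescent Galphao held in activated GDP-AlF4 state binding bead-coupled RGS7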
RGS-Gao: regulators of human RGS4-Galphao interaction. shares compounds with RGS16-Gao HTS. multiplexed bead flow cytometry, RGS–Galpha-o binding. RGS4–Galpha-o binding response, % at 10 µM. hit rate 99% among 1,600;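 note: fluorescently labeled Galpha-o bound to GDP with aluminium fluoride binding biotinylated RGS beads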
Avidin counter: counter-screen: compounds disrupting biotin binding to avidin beads. shares compounds with RGS16-Gao HTS. streptavidin beads, fluorescein-biotin binding, flow cytometry. inhibition, % at 10 µM. 1,700 tested, under 10 active;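 active = inhibition above 50%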;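 note: median green fluorescence of gated singlet beads compared with DMSO control wells; 0% = DMSO wells and 100% = complete loss of bead fluorescence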
RGS8-Gao single: RGS8-Galphao interaction regulation, single point confirmation; shares compounds with RGS16-Gao HTS; bead-based flow cytometry RGS8-Galphao binding, fluorescence; actives lie on both sides; binding response (% of control), % at 10 µM; hit rate 3% among 1,700; AID 1836; in the data active = binding response below about 72% or above about 130%; inactive = in between;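 note: Galphao activated as GDP AlF4 complex before binding bead RGS8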
RGS7-Gao single: RGS7-Galphao interaction regulation, single point confirmation. shares compounds with RGS16-Gao HTS. bead-based flow cytometry RGS7-Galphao binding; actives lie on both sides. response (percent of control binding), % at 10 µM. hit rate 7.8% among 1,700. AID 1837; in the data active = response below about 75% or above about 130%; inactive = in between;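 note: fluorescent Galphao activated with GDP and aluminum fluoride binding bead-coupled RGS7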
RGS16-Gao single: confirmation of regulators of human RGS16-Galphao interaction. shares compounds with RGS16-Gao HTS. bead-based flow cytometry, RGS16-Galphao binding; actives lie on both sides. response (% of control binding), % at 10 µM. hit rate 4% among 1,700. AID 1838; in the data active = response below about 74% or above about 130%; inactive = in between;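 note: Galphao activated as the GDP aluminium fluoride complex binding bead-coupled RGS16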
RGS4-Gao confirm: RGS4-Galphao interaction regulation, single point confirmation; shares compounds with RGS16-Gao HTS; hit rate 4% among 1,700; binding response (% of control), % at 10 µM; RGS4-Galphao binding, multiplexed bead flow cytometry; actives lie on both sides; in the data active = binding response below about 74% or above about 130%; inactive = in between
RGS19-Gao conf: RGS19-Galphao interaction regulation, single point confirmation; shares compounds with RGS16-Gao HTS; bead-based flow cytometry RGS19-Galphao binding; actives lie on both sides; response (percent of control binding), % at 10 µM; hit rate 5% among 1,700; AID 1841; in the data active = response below about 50% or above about 160%; inactive = in between;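 note: 100% = no compound control and 0% = blank background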
Starred values were filed as active, the others as inactive; ? = inconclusive; · = no result shown; [ ] = dose if it differs, or a comment. Rows were chosen to be rich in hits. Some 1.2% of all compounds tested hit in one or more screens of this group. Unless noted, the rule behind the calls is not given here.

SMILES | GSH fluor | Avidin bead fluor | RGS4-Gao reg | RGS8-Gao reg | RGS16-Gao HTS | RGS7-Gao | RGS-Gao | Avidin counter | RGS8-Gao single | RGS7-Gao single | RGS16-Gao single | RGS4-Gao confirm | RGS19-Gao conf
C/C(=N\NC(=O)c1cc(C(C)C)[nH]n1)c1ccco1 | 7 | 3 | 102 | 126 | 190*[activator] | 106 | 102* | 2 | 101 | 102 | 101 | 100 | 108
CC(=O)NC1=NN(C(C)=O)C2(S1)C(=O)N(CC(C)C)c1ccc(C)cc12 (stereo unspecified) | · | 23 | 110 | 101 | 105 | ? | · | · | · | · | · | · | ·
COc1ccc(-c2noc(CCC(=O)NCCc3cccc(C)c3)n2)cc1 | 18 | 11 | 102 | 103 | 101 | ? | · | · | · | · | · | · | ·
O=C(NCCc1ccncc1)Nc1ccccc1Cl | 9 | 126* | 88 | 95 | 97 | 194*[activator] | 88* | 0 | 97 | 89 | 97 | 97 | 86
Oc1ccc(O)c(-c2cnns2)c1 | 12 | 13 | 101 | 101 | 102 | 101 | · | · | · | · | · | · | ·
CCCCCCn1c(-c2cccs2)n[nH]c1=S | 11 | 10 | 100 | 93 | 91 | ? | · | · | · | · | · | · | ·
O=C(NCc1ccco1)c1nc(-c2ccc(F)cc2)no1 | 12 | 15 | 87 | 91 | 85 | 104 | · | · | · | · | · | · | ·
COc1cccc(C2c3c(oc4cc(C)c(C)cc4c3=O)C(=O)N2CCCN(C)C)c1 (stereo unspecified) | 12 | 117* | 122 | 96 | 106 | 263*[activator] | 122* | · | · | · | · | · | ·
Cn1cc(C(F)(F)F)nc1-c1ccc(OCC(O)CNCCOc2ccc(O)c(C(N)=O)c2)cc1 (stereo unspecified) | · | 9 | 98 | 101 | 105 | ? | · | · | · | · | · | · | ·
CCN(C(=O)c1ccc(NC(C)=O)cc1)c1ccccc1 | 15 | 10 | 78 | 71 | -20* | 88 | 78* | 1 | 98 | 97 | 97 | 99 | 100
CCn1cc(CNC(=S)Nc2cccc3ccccc23)cn1 | 24 | 7 | 101 | 97 | 74 | 96 | · | · | · | · | · | · | ·
CCC12CN3CCN(CC(C3)/C1=N\NC(=O)c1ccc(Cl)cc1)C2 | 12 | 6 | 99 | 97 | 94 | 90 | · | · | · | · | · | · | ·
Cc1ccnc(NCn2nnc3ccccc32)c1 | 14 | 30 | 100 | 101 | 98 | 100 | · | · | · | · | · | · | ·
CC1CCCC(C)N1c1nnc(N)s1 (stereo unspecified) | 12 | 2 | 53 | 57* | 20* | 55 | 53* | 0 | 102 | 102 | 103 | 104 | 104
COc1ccc(OCC(=O)N2CCN(S(=O)(=O)c3ccc(Cl)cc3)CC2)cc1 | 3 | 6 | 116 | 152*[activator] | 388 | 111 | 116* | -2 | 102 | 100 | 100 | 100 | 103
N=c1c2c(-c3ccccc3)c(-c3ccccc3)n(Cc3ccco3)c2ncn1Cc1ccccc1 | 12 | 14 | 97 | 90 | 94 | 98 | · | · | · | · | · | · | ·
CC(=O)N1C(C(=O)O)CSC1c1ccc(C)cc1 (stereo unspecified) | 22 | 10 | 97 | 98 | 98 | 99 | · | · | · | · | · | · | ·
Cc1cc(C)c[n+](C(C)C(=O)c2ccc(-c3ccccc3)cc2)c1 (stereo unspecified) | 15 | 14 | 106 | 104 | 103 | 103 | · | · | · | · | · | · | ·
CC(C)(C)c1ccc(-c2noc(C(=O)NN)n2)cc1 | · | 4 | 83 | 69 | 14* | ? | 83* | -1 | 107 | 111 | 105 | 110 | 112
Cc1cc(NC(=O)c2cc(-c3cccs3)nc3ccccc23)no1 | 18 | 233* | 95 | 97 | 107 | 256*[activator] | 95* | 5 | 100 | 94 | 102 | 100 | 76
CC[n+]1c(/C=C/C=C/N(C(C)=O)c2ccccc2)sc2cc(OC)ccc21 | 6 | 30 | 135 | 93 | 143 | 155*[activator] | 135* | · | · | · | · | · | ·
COc1ccc(C(=O)CCC(=O)Nc2cccc(Cl)c2)cc1 | 15 | 11 | 98 | 99 | 101 | 95 | · | · | · | · | · | · | ·
CCOC1CC(C)(C)NC(=S)N1 (stereo unspecified) | 7 | 3 | 107 | 100 | 108 | 103 | · | · | · | · | · | · | ·
CN(c1ccccc1)c1nc2ccsc2c(=O)s1 | 32 | 169* | 127 | 97 | 113 | 247*[activator] | 127* | -2 | 100 | 102 | 100 | 99 | 99
CC(C)CC(=O)/C(=C\c1ccc(Cl)cc1Cl)n1cncn1 | 12 | -1 | 48* | 42* | -1 | 51 | · | 1 | 88 | 80 | 87 | 90 | 81
SMILES | GSH fluor | Avidin bead fluor | RGS4-Gao reg | RGS8-Gao reg | RGS16-Gao HTS | RGS7-Gao | RGS-Gao | Avidin counter | RGS8-Gao single | RGS7-Gao single | RGS16-Gao single | RGS4-Gao confirm | RGS19-Gao conf
Cc1ccc(C2CC(c3ccc(C)cc3)n3nc(N)nc3N2)cc1 (stereo unspecified) | 14 | 22 | 106 | 104 | 106 | 103 | · | · | · | · | · | · | ·
Cc1cc(C)c(C#N)c(SC(C(=O)NC(C)(C)C)c2ccccc2)n1 (stereo unspecified) | · | 6 | 96 | 99 | 97 | ? | · | · | · | · | · | · | ·
Cc1cccc(N(CC(=O)NCc2ccco2)C(=O)CCC(=O)Nc2nccs2)c1 | 12 | 12 | 104 | 104 | 108 | 101 | · | · | · | · | · | · | ·
COCC1CCCCN1Cc1cn(-c2ccccc2)nc1-c1ccc2c(c1)OCO2 (stereo unspecified) | 11 | 69* | 116 | 104 | 113 | 182*[activator] | 116* | 0 | 100 | 95 | 97 | 98 | 76
NS(=O)(=O)c1ccc(NC(=O)N[C@@H](Cc2ccccc2)C(=O)O)cc1 | 61 | 6 | 102 | 103 | 101 | 102 | · | · | · | · | · | · | ·
COc1ccc(NC(=O)NCCCN2CCN(c3cc(C)ccc3C)CC2)cc1 | 17 | 6 | 105 | 103 | 101 | 100 | · | · | · | · | · | · | ·
